Whole data set: some 33,000 sequences, median “E-score (-0.5 to 0.5)” near -0.032, cut for the highest 2% near 0.36. The sample as a whole holds a higher share of the highest values than the screen did.
biological target: T1, Sko1 (UniProt Q02100); assay: PBM E-score (8-mer binding enrichment) (E-score (-0.5 to 0.5)); higher = stronger / more preferred TF binding; settings: protein concentration: 200 nM; construct: GST-full length
T1 sequence: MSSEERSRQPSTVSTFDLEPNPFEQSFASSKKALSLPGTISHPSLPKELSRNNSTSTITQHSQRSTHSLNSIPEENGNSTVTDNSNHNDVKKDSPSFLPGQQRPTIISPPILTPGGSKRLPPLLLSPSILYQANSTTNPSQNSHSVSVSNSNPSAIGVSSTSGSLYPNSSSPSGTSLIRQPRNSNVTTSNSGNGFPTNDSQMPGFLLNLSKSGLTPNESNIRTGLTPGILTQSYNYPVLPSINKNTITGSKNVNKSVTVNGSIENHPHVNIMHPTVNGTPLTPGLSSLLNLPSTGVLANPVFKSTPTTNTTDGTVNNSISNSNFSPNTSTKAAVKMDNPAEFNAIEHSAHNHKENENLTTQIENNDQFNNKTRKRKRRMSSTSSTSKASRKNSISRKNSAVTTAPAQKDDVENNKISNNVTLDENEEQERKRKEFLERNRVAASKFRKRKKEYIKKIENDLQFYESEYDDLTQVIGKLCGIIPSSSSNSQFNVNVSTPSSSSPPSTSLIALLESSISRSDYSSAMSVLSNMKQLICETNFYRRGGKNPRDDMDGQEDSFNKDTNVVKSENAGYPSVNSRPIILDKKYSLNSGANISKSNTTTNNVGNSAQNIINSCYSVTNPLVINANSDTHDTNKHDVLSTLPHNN
Experimental: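 Universal 'all 10-mer' protein binding microarrays (Agilent AMADID 015681) probed with GST-tagged S. cerevisiae TFs (full-length or DBD) made by in vitro transcription/translation (PURExpress), about 100-200 nM. Bound TF was detected with fluorescent anti-GST. Each ungapped 8-mer (which stands for itself and its reverse complement) is scored by the PBM enrichment score (E-score), a modified Wilcoxon-Mann-Whitney statistic from -0.5 to +0.5, computed with the Universal PBM Analysis Suite. Scale: above 0.35 generally sequence-specific binding.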

| Sequence | PBM E-score |
| --- | --- |
| ATTACATC | 0.403 |
| CACGCAAA | 0.26 |
| AAAATTCC | -0.152 |
| CTTCGTAA | 0.287 |
| CCGTAATA | 0.288 |
| AAAGGCCA | -0.118 |
| GGTTGCCA | -0.215 |
| AGGTGACC | -0.0978 |
| GATTACGA | 0.418 |
| GCTGCGTA | 0.308 |
| AGCGCGAT | -0.0488 |
| ACTTTACG | 0.379 |
| AGGTCACC | -0.128 |
| GAGCGAGA | -0.0193 |
| CGACGTCG | 0.209 |
| AGTGGGGA | -0.201 |
| CGTGCGGC | 0.00261 |
| AACTCACA | 0.0634 |
| ACGCAACA | 0.388 |
| ACGTGTCT | 0.381 |
| GCTCAAAC | -0.0717 |
| ACAGGTTC | -0.291 |
| ACATCATA | 0.425 |
| CTTGCGTA | 0.423 |
| AATTCGTA | 0.386 |

| Sequence | PBM E-score |
| --- | --- |
| CATAATTC | 0.238 |
| GTGAGGTA | 0.0525 |
| GATGACGA | 0.474 |
| ACGACTTG | -0.058 |
| AGTCCTTC | -0.375 |
| TACGTTCA | 0.374 |
| ACACTACT | -0.0134 |
| GACGTGAA | 0.358 |
| CAAGATTA | 0.11 |
| CACTGACG | 0.424 |
| GACGTATA | 0.453 |
| TCAAACGA | 0.102 |
| AATTACGC | 0.44 |
| GTGAAGGA | -0.0285 |
| AGATTGAT | -0.0863 |
| CGGTTCTC | -0.0999 |
| ACTTAGTC | -0.15 |
| AAGACGCC | -0.165 |
| TCAACCGA | 0.204 |
| ACCGTAAG | 0.123 |
| TCGTACAA | 0.206 |
| CGTCACGA | 0.443 |
| ACGTGATC | 0.432 |
| AGTGTGGG | -0.197 |
| CACTATAG | -0.00316 |

| Sequence | PBM E-score |
| --- | --- |
| AATGATGA | 0.328 |
| ATTCGCTG | 0.0204 |
| ACGTACCC | 0.435 |
| CTAGACTA | -0.139 |
| ATACATCG | 0.196 |
| CATATTAG | 0.203 |
| AGTACGTG | 0.365 |
| GTCGTGTA | 0.169 |
| TGTAATAA | 0.28 |
| CTCCAACC | -0.0963 |
| CCGTACTC | -0.132 |
| CTGGCGCC | -0.181 |
| ACGTGCAC | 0.355 |
| ATGCGTTA | 0.247 |
| TATGAGCA | 0.00789 |
| CCCACGTC | 0.402 |
| ATCATGAG | 0.211 |
| ACCCACGC | -0.0576 |
| ATGCGTAA | 0.437 |
| CCAATGAC | 0.253 |
| AGATACGA | 0.208 |
| CAGGTAAC | -0.118 |
| CTCGTAAC | 0.253 |
| AATGGGAC | -0.215 |
| ATGTGTGC | -0.0761 |

| Sequence | PBM E-score |
| --- | --- |
| ATAACGGG | 0.00173 |
| ATTGCGTC | 0.414 |
| ACCCGTGA | 0.0498 |
| CACGTAGA | 0.39 |
| GGGGAGTA | -0.124 |
| AATAATCT | 0.125 |
| ACGTGTAC | 0.409 |
| TAGAGCGA | -0.114 |
| AAGAAAGG | 0.00665 |
| AACGTAGT | 0.414 |
| CCGTATTC | 0.0573 |
| CGCACGCA | 0.211 |
| AGTCGTAA | 0.231 |
| CGCGGTTA | -0.0722 |
| GACGTTAC | 0.365 |
| GTCGTAAA | 0.282 |
| AGTAGTCC | 0.0244 |
| CTCAGTTA | -0.0515 |
| GGCGCGAA | -0.151 |
| ACGCGTAT | 0.389 |
| CGTCAGTA | 0.327 |
| CCGTACAG | -0.22 |
| CAGTCATA | 0.0103 |
| CGAGTTCA | 0.00744 |
| ACGTGCCA | 0.396 |

| Sequence | PBM E-score |
| --- | --- |
| ACGACGCC | 0.0289 |
| CATACCCA | 0.108 |
| GAGACGTA | 0.394 |
| GCGTGATA | 0.145 |
| ACGTCTAT | 0.338 |
| CAATACCG | -0.186 |
| ATCGTAAA | 0.32 |
| GCTATGAC | 0.364 |
| AGTCGCGG | -0.312 |
| CACTTACA | 0.164 |
| AGCTTAGG | -0.198 |
| GGTACGGA | -0.174 |
| ACTTAAGC | 0.032 |
| CGCACGTA | 0.408 |
| CGTAACCC | 0.289 |
| CCACGCAA | 0.308 |
| CGTCAATC | 0.365 |
| GGTAATAA | 0.185 |
| AGAATGAG | 0.0649 |
| AATAACGG | 0.138 |
| AGGCCCAT | -0.288 |
| ATGATGCC | 0.244 |
| ACGTGAAA | 0.386 |
| AGTAAGAG | -0.117 |
| TCACGACA | 0.212 |

| Sequence | PBM E-score |
| --- | --- |
| CACGTACA | 0.389 |
| CCCCAACC | -0.062 |
| CTACGTAA | 0.489 |
| CTACGTGC | 0.354 |
| GCGTGTCA | 0.216 |
| GCGGAATA | 0.0622 |
| AATGCCCA | -0.173 |
| ATAATACA | 0.208 |
| GCAAGGCA | 0.0267 |
| GGGCAATA | -0.14 |
| ATCTTGCC | -0.0574 |
| AGCTCTTA | 0.0315 |
| CGCTATGC | 0.147 |
| CTTCTCTA | -0.284 |
| CTACATCC | -0.0667 |
| ATGCCCTG | -0.17 |
| AACGTGTA | 0.247 |
| ATGTATGA | 0.288 |
| GCAGCGGA | -0.11 |
| AACAGTGG | -0.244 |
| AGTCGTCC | -0.114 |
| ACACGTGC | 0.346 |
| CGAACGTA | 0.361 |
| ACTCTCTC | -0.281 |
| ACGTTTAC | 0.345 |

| Sequence | PBM E-score |
| --- | --- |
| AATTGTGA | 0.233 |
| CATCGAGA | 0.0586 |
| ACGTATAG | 0.437 |
| GAACGTAC | 0.254 |
| AGTCAGAC | -0.203 |
| GTACGAAC | 0.284 |
| CCCACGCC | -0.127 |
| GTGCGTTA | 0.259 |
| CGATGACC | 0.0462 |
| AGGCAGTA | -0.129 |
| CTTCGTGA | 0.186 |
| AGACGTGC | 0.241 |
| AGGCCAGG | -0.292 |
| CACTAGAA | 0.023 |
| GAACGACC | -0.306 |
| GCAAGTCA | 0.00337 |
| CAATGACG | 0.486 |
| GTCATATA | 0.373 |
| ATCATTGA | 0.272 |
| CTTCTCAA | -0.04 |
| CGATGCAC | -0.0249 |
| ACCTATAT | 0.257 |
| ATGCGTCA | 0.467 |
| ACGGACTA | 0.0518 |
| GGTTTGAC | 0.0235 |

| Sequence | PBM E-score |
| --- | --- |
| CACGTGGA | 0.315 |
| ACTGCGTC | 0.284 |
| GAAGTCGC | -0.139 |
| TGGCGTAA | 0.414 |
| CCACACTC | 0.00961 |
| AGTATGAG | 0.129 |
| TCGTGAAA | 0.0383 |
| GATCCACA | -0.0832 |
| ACGTTATC | 0.413 |
| AGCCAGCT | -0.097 |
| CCACGTCC | 0.109 |
| CTCATTAA | 0.0254 |
| AGCTTCCT | 0.0027 |
| ACGTGGGG | 0.316 |
| ATAAAACC | -0.0531 |
| CCGTCGTC | -0.0549 |
| GACACGCC | 0.0381 |
| GCACGTTA | 0.274 |
| ACGTGCGC | 0.381 |
| CTAACGTC | 0.338 |
| AATCTCAC | -0.0325 |
| ATGTACTG | -0.0689 |
| ACAACGGA | 0.00163 |
| CCGTCTAC | 0.0306 |
| AAGTCGAC | 0.0592 |

| Sequence | PBM E-score |
| --- | --- |
| AATGAGTA | 0.178 |
| ATACGCAG | 0.296 |
| AGCTAATG | 0.114 |
| ATATGCGC | 0.0277 |
| AGTGATGA | 0.21 |
| ATAACGCG | 0.184 |
| AGTTGGTG | -0.0352 |
| CTCCCCAC | -0.00257 |
| CCTGGCTC | -0.137 |
| AATTACGG | 0.26 |
| GGGACGTA | 0.319 |
| AGGTATAT | 0.184 |
| TACACGGA | 0.142 |
| GGGTGAAC | -0.114 |
| CGGCGTCA | 0.241 |
| CAAGTATG | 0.0253 |
| AAGTAGGG | -0.0549 |
| AAACAATC | 0.0366 |
| CATCATAA | 0.299 |
